Screens: PubChem BioAssay, several laboratories
Shown are actives, neighbours in structure and some others; about 3.3% of the full set was active somewhere.
Gli-Sufu block = antagonists of Gli-Sufu signaling. Sufu-KO-LIGHT fibroblasts, Gli luciferase reporter luminescence. inhibition, % at 5 µM. 340,000 tested, 0.74% active. AID 588413;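 active = inhibition above about 55%, limit read from the data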
SMARCA2 act = activators of SMARCA2 function; MG213 cells, MMTV-luciferase reporter, dexamethasone, overnight; AID 652017; 370,000 tested, 1% active; activation, % at 9.1 µM; in the data active = activation above about 7.8%
esBAF inh = blocks esBAF chromatin remodeling in mouse ES cells; reporter increase, % at 12.5 µM; Bmi1-luciferase knock-in reporter, 24 h; 100% = twice the neutral-well signal; AID 602393; 350,000 tested, 2% active; in the data active = activation above about 40%;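 note: a rise in the Bmi1 reporter signal indicates esBAF inhibition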
Jurkat NFkB inh = inhibitors of the PMA/ionomycin-induced NF-kB reporter in Jurkat cells; PMA/ionomycin-induced NF-kB luciferase reporter, luminescence; inhibition, % at 4 µM; 330,000 tested, 0.53% active; in the data active = inhibition above about 50%
697 NFkB inh = lowers PMA/ionomycin-induced NF-kB signal in 697 B cells; inhibition, % at 4 µM; AID 435022; 697 B-cell NF-kB luciferase reporter, 16 h; 330,000 tested, 0.33% active; in the data active = inhibition above about 35%
697 NFkB conf = lowers PMA/ionomycin-induced NF-kB signal in 697 B cells | shares compounds with 697 NFkB inh | 697 B-cell NF-kB luciferase, 16 h | inhibition, % at 4 µM | 2,000 tested, 35% active; in the data active = inhibition mostly above about 28%, no sharp cut-off; inactive = mostly below about 22%
A number is an active result.

For CNC(=O)C[C@@H]1CC[C@H]2[C@@H](COc3ccc(NC(=O)Nc4ccccc4)cc3C(=O)N2C)O1 the results were esBAF inh inactive.
C[C@@H]1CN([C@@H](C)CO)C(=O)c2cc(NS(=O)(=O)c3cn(C)cn3)ccc2O[C@H]1CN(C)Cc1ccc2c(c1)OCO2 was read as esBAF inh inactive.
For Cc1csc(NC(=O)/C=C/c2ccc3c(c2)OCO3)n1 the results were Gli-Sufu block inactive, SMARCA2 act inactive, Jurkat NFkB inh inactive, 697 NFkB inh 69.8 and 697 NFkB conf 64.2.
For NNC(=O)COc1ccc(-c2nccc(-c3ccc(F)cc3)n2)cc1 the results were Gli-Sufu block inactive, SMARCA2 act inactive, esBAF inh inactive, Jurkat NFkB inh inactive, 697 NFkB inh 60 and 697 NFkB conf 50.
Screening O=C(Cc1n[nH]c(=O)c2ccccc12)OCc1c(Cl)cccc1Cl returned Gli-Sufu block inactive, SMARCA2 act inactive, esBAF inh inactive, Jurkat NFkB inh inactive, 697 NFkB inh inactive and 697 NFkB conf inactive.
O=C(O)COc1ccc(-c2nccc(-c3ccccn3)n2)cc1 was read as Gli-Sufu block inactive, SMARCA2 act inactive, esBAF inh inactive, Jurkat NFkB inh inactive, 697 NFkB inh 52 and 697 NFkB conf 56.
For C[C@H]1CN([C@@H](C)CO)C(=O)c2cc(-c3ccccc3F)cnc2O[C@@H]1CN(C)Cc1ccccc1 the results were esBAF inh inactive.
Screening C[C@@H]1CN([C@H](C)CO)C(=O)c2cccc(NC(=O)c3ccc(-c4nccs4)cc3)c2O[C@H]1CN(C)C(=O)Nc1ccccc1 returned esBAF inh inactive.
Screening CN(C)CCCNC(=O)[C@H]1[C@H](CO)[C@H]2Cn3c(ccc(-c4ccccc4)c3=O)[C@@H]1N2C returned esBAF inh inactive.
`COc1cc(NC(=O)c2ccco2)c(OC)cc1NC(=O)c1cc(OC)c(OC)c(OC)c1` gave Gli-Sufu block inactive, SMARCA2 act inactive, esBAF inh inactive, Jurkat NFkB inh inactive, 697 NFkB inh 41.0 and 697 NFkB conf 33.5.
Screening COc1ccccc1C(=O)Nc1sc2c(c1C(N)=O)CCCC2 returned Gli-Sufu block inactive, SMARCA2 act inactive, esBAF inh inactive, Jurkat NFkB inh inactive and 697 NFkB inh inactive.
For CCOC(=O)c1[nH]c(C)c(C(=O)NCCc2ccc(OC)cc2)c1C the results were Gli-Sufu block inactive, SMARCA2 act inactive, esBAF inh inactive, Jurkat NFkB inh inactive, 697 NFkB inh 35.7 and 697 NFkB conf inactive.
For Cc1ccc(CSCC(=O)Nc2ccccc2C(=O)O)cc1 the results were Gli-Sufu block inactive, SMARCA2 act inactive, esBAF inh inactive, Jurkat NFkB inh inactive, 697 NFkB inh inactive and 697 NFkB conf inactive.
For Cc1ccc(NC(CC(=O)c2ccccc2)c2ccc(F)cc2)cc1 (stereo not given) the results were Gli-Sufu block inactive, SMARCA2 act inactive, Jurkat NFkB inh inactive and 697 NFkB inh inactive.
`COc1cc(C(=O)Nc2ccc(C(=O)c3cccs3)cc2)cc(OC)c1OC` gave Gli-Sufu block inactive, SMARCA2 act inactive, esBAF inh inactive, Jurkat NFkB inh inactive, 697 NFkB inh 37 and 697 NFkB conf inactive.
`O=C(O)Cn1nnc2ccccc21` gave Gli-Sufu block inactive, SMARCA2 act inactive, Jurkat NFkB inh inactive and 697 NFkB inh inactive.
For Cc1noc(C)c1NC(=O)N(C)C[C@@H]1Oc2ccc(NC(=O)C3CC3)cc2CC(=O)N([C@H](C)CO)C[C@@H]1C the results were esBAF inh inactive.
`COc1cc(/C=C2/CC/C(=C/c3ccc(O)c(OC)c3)C2=O)ccc1O` gave Gli-Sufu block inactive, SMARCA2 act inactive, Jurkat NFkB inh inactive, 697 NFkB inh 36.4 and 697 NFkB conf inactive.
Screening C[C@H]1CN([C@@H](C)CO)C(=O)Cc2cc(NC(=O)C3CCCCC3)ccc2O[C@H]1CN(C)C(=O)NC1CCCCC1 returned esBAF inh inactive.
CN1C(=O)c2cc(NC(=O)c3ccc(C(F)(F)F)cc3)ccc2OC[C@@H]2O[C@@H](CC(=O)O)CC[C@@H]21 was read as esBAF inh inactive.
For Cn1nnnc1Sc1ncnc2scc(-c3ccc([N+](=O)[O-])cc3)c12 the results were Gli-Sufu block inactive, SMARCA2 act inactive, esBAF inh inactive, Jurkat NFkB inh inactive, 697 NFkB inh inactive and 697 NFkB conf inactive.
